Test results published in PubChem BioAssay.

System: Plasmodium falciparum Sir2 (PF13_0152, Sir2A)
Assay: Plasmodium falciparum Sir2A binding compounds – biochemical, small-molecule microarray, 635 nm fluorescence, primary screen (AID 1098);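 also: score merges spot fluorescence intensity with its signal-to-noise ratio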
Conditions: fluorescence 635 nm, higher = more signal

SMILES | composite z-score
CN(C)C(=O)[C@]1(CCC(=O)OC(C)(C)C)N=C(c2ccc(OCCCO)cc2)O[C@@H]1c1ccccc1CN=[N+]=[N-] | 1.45
Cc1ccccc1C(O)C1C=CC2C(=O)NC(=O)C2N1Nc1ccccn1 (configuration not stated) | 0.105
COCCOC(=O)N1C(=O)[C@@]2(c3ccccc31)[C@H](C(=O)NC[C@H](O)c1ccccc1)[C@H]1C(=O)O[C@H](c3ccccc3)[C@H](c3ccccc3)N1[C@@H]2c1ccc(O)cc1 | 1.54
CC1CC/C=C\[C@H]2OC34C=CCN(C(C)C)C(=O)[C@H]3N(CCO)C(=O)[C@@H]4C2C(=O)O1 (some centres not stated) | 0.501
CCOC(=O)C=Cc1cccc(C)c1O | 0.995
CCCCCCCCCCC(O)C1C=CC2C(=O)N(c3ccccc3)C(=O)C2N1Nc1ccc(C#N)cc1 (configuration not stated) | 0.905
COCC(=C=CC[C@H](O)c1ccc(CO)o1)CCO | 1.39
